In all, about 5,500 compounds went through this assay and about 2,000 (36%) were called active. Not shown: some 18% with an inconclusive outcome. No stated cut-off is given here; in the data, active means normalized growth mostly below about 0.91 (no sharp cut-off); inconclusive means no clear call, values can overlap the other calls; inactive means mostly above about 0.92. The list shows a part of the results.
Test: chemical genetic growth profiling, strain panel (AID 1159580);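 further: tested at 20 µM; growth read once vehicle control cultures reached saturation at 30 °C; 1 = growth at the plate median or of vehicle wells; lower values mean less growth of the strain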
Details: growth OD

Measured: normalized growth

OC1=Cc2c(O)cc(O)cc2OC1(O)c1ccc(O)c(O)c1 (stereo not drawn)
inactive: S. cerevisiae deletion strains, locus YBR021W, strain FUR4, hits give low values 1.06 | S. cerevisiae deletion strains, locus YBR229C, strain ROT2, hits give low values 1 | S. cerevisiae deletion strains, locus YCL029C, strain bik1, hits give low values 0.997 | S. cerevisiae deletion strains, locus YDL035C, strain GPR1, hits give low values 1.02 | S. cerevisiae deletion strains, locus YDL074C, strain BRE1, hits give low values 0.962 | S. cerevisiae deletion strains, locus YDL101C, strain DUN1, hits give low values 0.99 | S. cerevisiae deletion strains, locus YDL134C, strain PPH21, hits give low values 0.975 | S. cerevisiae deletion strains, locus YDL185W, strain tfp1, hits give low values 0.96 | S. cerevisiae deletion strains, locus YDL192W, strain arf1, hits give low values 1 | S. cerevisiae deletion strains, locus YDR101C, strain arx1, hits give low values 1.03 | S. cerevisiae deletion strains, locus YDR162C, strain NBP2, hits give low values 0.956 | S. cerevisiae deletion strains, locus YDR318W, strain mcm21, hits give low values 1 | S. cerevisiae deletion strains, locus YDR388W, hits give low values 0.994 | S. cerevisiae deletion strains, locus YDR502C, strain sam2, hits give low values 1.01 | S. cerevisiae deletion strains, locus YER110C, hits give low values 0.993 | S. cerevisiae deletion strains, locus YER155C, strain BEM2, hits give low values 1.02 | S. cerevisiae deletion strains, locus YER167W, strain BCK2, hits give low values 1.01 | S. cerevisiae deletion strains, locus YGL078C, strain dbp3, hits give low values 0.972 | S. cerevisiae deletion strains, locus YGL086W, strain mad1, hits give low values 0.997 | S. cerevisiae deletion strains, locus YGL248W, strain PDE1, hits give low values 0.979 | S. cerevisiae deletion strains, locus YGR078C, strain PAC10, hits give low values 0.962 | S. cerevisiae deletion strains, locus YGR135W, strain pre9, hits give low values 0.972 | S. cerevisiae deletion strains, locus YGR252W, strain gcn5, hits give low values 1.1 | S. cerevisiae deletion strains, locus YHR030C, strain SLT2, hits give low values 0.984 | S. cerevisiae deletion strains, locus YHR079C, strain IRE1 (second series), hits give low values 0.995 | S. cerevisiae deletion strains, locus YHR094C, strain hxt1, hits give low values 0.995 | S. cerevisiae deletion strains, locus YHR129C, strain ARP1, hits give low values 0.985 | S. cerevisiae deletion strains, locus YHR200W, strain rpn10, hits give low values 0.997 | S. cerevisiae deletion strains, locus YIL066C, strain RNR3, hits give low values 0.991 | S. cerevisiae deletion strains, locus YIL073C, strain SPO22, hits give low values 0.972 | S. cerevisiae deletion strains, locus YIL125W, strain kgd1, hits give low values 0.989 | S. cerevisiae deletion strains, locus YIR030C, strain dcg1, hits give low values 0.989 | S. cerevisiae deletion strains, locus YJL095W, strain BCK1, hits give low values 0.965 | S. cerevisiae deletion strains, locus YJL134W, strain LCB3, hits give low values 0.997 | S. cerevisiae deletion strains, locus YJL168C, strain set2, hits give low values 0.991 | S. cerevisiae deletion strains, locus YJL187C, strain SWE1 (second series), hits give low values 0.966 | S. cerevisiae deletion strains, locus YKL009W, strain mrt4, hits give low values 0.997 | S. cerevisiae deletion strains, locus YKL068W, hits give low values 0.981 | S. cerevisiae deletion strains, locus YKL085W, strain MDH1 (second series), hits give low values 0.986 | S. cerevisiae deletion strains, locus YKL085W, strain MDH1, hits give low values 0.986 | S. cerevisiae deletion strains, locus YKL190W, strain CNB1, hits give low values 0.992 | S. cerevisiae deletion strains, locus YKR001C, strain vps1, hits give low values 1 | S. cerevisiae deletion strains, locus YLR039C, strain RIC1, hits give low values 1 | S. cerevisiae deletion strains, locus YLR058C, strain SHM2, hits give low values 0.984 | S. cerevisiae deletion strains, locus YLR102C, strain apc9, hits give low values 0.993 | S. cerevisiae deletion strains, locus YLR268W, strain sec22, hits give low values 1.02 | S. cerevisiae deletion strains, locus YLR342W, strain FKS1 (second series), hits give low values 0.935 | S. cerevisiae deletion strains, locus YLR371W, strain rom2, hits give low values 0.975 | S. cerevisiae deletion strains, locus YLR418C, strain cdc73, hits give low values 1.02 | S. cerevisiae deletion strains, locus YML016C, strain PPZ1, hits give low values 0.972 | S. cerevisiae deletion strains, locus YML032C, strain rad52, hits give low values 1.02 | S. cerevisiae deletion strains, locus YML124C, strain tub3, hits give low values 1 | S. cerevisiae deletion strains, locus YMR078C, strain ctf18, hits give low values 0.99 | S. cerevisiae deletion strains, locus YMR223W, strain ubp8, hits give low values 0.987 | S. cerevisiae deletion strains, locus YMR307W, strain GAS1, hits give low values 0.971 | S. cerevisiae deletion strains, locus YNL067W, strain RPL9B, hits give low values 0.967 | S. cerevisiae deletion strains, locus YNL153C, strain GIM3, hits give low values 0.964 | S. cerevisiae deletion strains, locus YNL233W, strain BNI4, hits give low values 0.998 | S. cerevisiae deletion strains, locus YNL250W, strain rad50, hits give low values 0.97 | S. cerevisiae deletion strains, locus YNL271C, strain bni1, hits give low values 0.978 | S. cerevisiae deletion strains, locus YNL298W, strain CLA4, hits give low values 0.986 | S. cerevisiae deletion strains, locus YNL307C, strain MCK1, hits give low values 0.999 | S. cerevisiae deletion strains, locus YNR052C, strain pop2, hits give low values 0.981 | S. cerevisiae deletion strains, locus YOL006C, strain TOP1, hits give low values 0.945 | S. cerevisiae deletion strains, locus YOL012C, strain htz1 0.48 | S. cerevisiae deletion strains, locus YOL147C, strain pex11, hits give low values 1.01 | S. cerevisiae deletion strains, locus YOR061W, strain CKA2, hits give low values 0.987 | S. cerevisiae deletion strains, locus YOR069W, strain VPS5, hits give low values 0.988 | S. cerevisiae deletion strains, locus YOR136W, strain idh2, hits give low values 1 | S. cerevisiae deletion strains, locus YOR144C, strain elg1, hits give low values 0.996 | S. cerevisiae deletion strains, locus YOR184W, strain ser1, hits give low values 1.05 | S. cerevisiae deletion strains, locus YOR316C, strain cot1, hits give low values 0.984 | S. cerevisiae deletion strains, locus YPR119W, strain clb2, hits give low values 0.995 | S. cerevisiae deletion strains, locus YPR141C, strain kar3, hits give low values 0.974 | S. cerevisiae deletion strains, locus YPR163C, strain tif3, hits give low values 0.999 | S. cerevisiae deletion strains, locus YPR167C, strain met16, hits give low values 0.999 | S. cerevisiae deletion strains, strain wtn01, hits give low values 1.01 | S. cerevisiae strains, strain wild type, hits give low values 0.998

From PubChem BioAssay AID1159580 (chemical genetic matrix, 2015)
